Assay results published in PubChem BioAssay (NCATS).
Calls of active or inactive are those of the source. How the calls were made is not given here.

Each compound was assayed on HIV-1 nucleocapsid protein NCp7 (binding to TG oligonucleotide) (assay: HIV Nucleocapsid (AID 346;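 further: potency is for inhibitors that block NC binding and lower polarization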)). Conditions: HIV-1 NC / fluorescein-TGTGTGTG probe, fluorescence polarization.
How it was run: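 HIV-1 NC (100 nM) binding to fluorescein-labelled ssDNA TG4xF (10 nM) in Hepes pH 7.5, 250mM NaCl, 1uM ZnCl2, TCEP and 2-mercaptoethanol; compounds pin-transferred, 1 hr room temperature, fluorescence polarization read on CCD imager.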
Potency means the concentration at half of the fitted maximal effect.

SMILES | Potency
COc1ccccc1CNc1cc(-c2ccoc2)ncn1 | > 20 µM (inactive)
Cn1cccc1C(=O)N1CCC2(CC1)CCN(c1ncccn1)CC2 | > 20 µM (inactive)
COc1ncc2ncc(=O)n(C)c2n1 | > 20 µM (inactive)
COc1ccc(-c2nc3cnc(N4CCNCC4)nc3n(CCc3ccccc3)c2=O)cc1 | > 20 µM (inactive)
COCCn1c(=O)c(-c2ccccc2)nc2cnc(OCc3ccccc3)nc21 | > 20 µM (inactive)
COc1ccc(-n2c(=O)cnc3cnc(Oc4ccccc4)nc32)cc1 | > 20 µM (inactive)
COc1ccccc1CNc1ccnc(-c2ccccc2CN(C)C)n1 | > 20 µM (inactive)
CN(C)C(=O)c1ccc(-c2cncnc2-n2ccnc2)cc1 | > 20 µM (inactive)
CNc1nc(-c2ccccc2C)nc2ccccc12 | > 20 µM (inactive)
COCC(=O)N1CCC2(CCCN(Cc3ccccc3OC)C2)CC1 | > 20 µM (inactive)
c1ncc(-c2ccoc2)c(NC2CC2)n1 | > 20 µM (inactive)
COc1ncc2nc(C)c(=O)n(C)c2n1 | > 20 µM (inactive)
COc1ccc(CNc2ncnc3ccc(-c4ccoc4)cc23)c(OC)c1 | > 20 µM (inactive)
Cn1c(=O)c(-c2cccs2)nc2cncnc21 | > 20 µM (inactive)
N#Cc1cccc(NC(=O)N2CCCC3(CCN(C(=O)c4cc(C(F)(F)F)cc(C(F)(F)F)c4)CC3)C2)c1 | > 20 µM (inactive)
N#Cc1cccc(NC(=O)N2CC[C@@]3(CCCN(C(=O)c4ccncc4)C3)C2)c1 | > 20 µM (inactive)
c1nc(NCCN2CCOCC2)c2cc(-c3ccc4c(c3)OCO4)ccc2n1 | > 20 µM (inactive)
Cc1noc(C)c1C(=O)N1CCC2(CCCN(c3ccccc3)C2)CC1 | > 20 µM (inactive)
CN(C)c1nc(-c2cccc(C#N)c2)nc2ccccc12 | > 20 µM (inactive)
O=c1c(-c2ccccc2)nc2cnc(N3CCNCC3)nc2n1-c1ccccc1 | > 20 µM (inactive)

SMILES | Potency
COc1cccc(-c2nccc(NCCc3c[nH]c4ccc(OC)cc34)n2)c1 | > 20 µM (inactive)
COCCn1c(=O)c(-c2cccc(C#N)c2)nc2cnc(Nc3ccccc3)nc21 | 5.18 µM (active)
O=C(c1ccncc1)N1CCC2(CC1)CN(c1ncccn1)C2 | > 20 µM (inactive)
O=S(=O)(c1ccccc1)N1CCC2(CC1)CN(c1ccccn1)C2 | > 20 µM (inactive)
CN(C)C(=O)c1ccc(-c2ccc3ncnc(Nc4ccccc4)c3c2)cc1 | > 20 µM (inactive)
CC(=O)N1CCC2(CCCN(c3ccccc3)C2)CC1 | > 20 µM (inactive)
N#Cc1cccc(NC(=O)N2CCC3(CC2)CCN(C(=O)c2csnn2)CC3)c1 | > 20 µM (inactive)
COc1ccc(CNc2cc(-c3cccnc3)ncn2)c(OC)c1 | > 20 µM (inactive)
CN1CCN(c2ncc3nc(-c4ccc(Cl)cc4)c(=O)n(Cc4ccc(F)cc4)c3n2)CC1 | > 20 µM (inactive)
COCCn1c(=O)c(-c2cccs2)nc2cncnc21 | > 20 µM (inactive)
COc1ccc(NC(=O)N2CC3(CCN(C(=O)c4cnccn4)CC3)C2)cc1 | > 20 µM (inactive)
COCC(=O)N1CCC2(CC1)CCN(c1ccccn1)CC2 | > 20 µM (inactive)
Cc1noc(C)c1-c1ccc2ncnc(NCc3ccccc3)c2c1 | > 20 µM (inactive)
O=S(=O)(c1ccccc1)N1CCC[C@@]2(CCN(C(c3ccccc3)c3ccccc3)C2)C1 | > 20 µM (inactive)
c1ccc(-c2cccc(N3CCCC4(CCNCC4)C3)c2)cc1 | > 20 µM (inactive)
CN1CCN(c2ncc3nc(-c4ccc(Cl)cc4)c(=O)n(-c4ccccc4)c3n2)CC1 | > 20 µM (inactive)
CC(C)CN1CCCC2(CCN(C(=O)c3cc(C(F)(F)F)cc(C(F)(F)F)c3)CC2)C1 | > 20 µM (inactive)
CCNc1ncc2nc(-c3ccc(OC)cc3)c(=O)n(Cc3cccs3)c2n1 | > 20 µM (inactive)
COc1cccc(-c2nccc(NCc3cccnc3)n2)c1 | > 20 µM (inactive)
COc1ccc(-n2c(=O)c(-c3cccc(F)c3)nc3cncnc32)cc1 | > 20 µM (inactive)
